IL-1B inflam inh = inhibitors of inflammasome signaling (IL-1 beta secretion); THP-1 LPS/ATP IL-1B secretion, AlphaLISA, 16 h; hits give low values; activity change, % at 57.5 µM; 4.7% of 360,000 active; AID 743279; in the data active = activity change below about -50%; inconclusive = mostly about -30% to -49%
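THP-1 cells pretreated 1 hr with compounds (up to 57.5 uM final), then stimulated with LPS (250 ng/mL final) plus ATP (1.25 mM final); secreted IL-1B measured by AlphaLISA after 16 hr, decreased signal indicating inhibition.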
Six1-Eya2 blk = Six1/Eya2 interaction inhibition. Q15475+O00167. 0.56% of 360,000 active. AlphaScreen GST-Six1/His-Eya2 binding, biochemical; hits give low values. AID 651725. activity change, % (no concentration beside the values); in the data active = activity change below about -65%; inconclusive = mostly about -30% to -63%
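AlphaScreen luminescence read after one hour at 37 °C in darkness. Pin-transferred compounds met GST-Six1 and His-Eya2 protein (5X stock 250 nM/500 nM) plus glutathione donor and Ni-chelate acceptor beads (5X, 50 ug/mL).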
TDP1 block = blocks human tyrosyl-DNA phosphodiesterase 1. 0.28% of 350,000 active. Potency, µM (top dose mostly 130 µM), for inactives: at the top dose activity change, negative = inhibition, most hits filed as inhibitors. recombinant TDP1, AlphaScreen DNA substrate cleavage. AID 485290; also: potency is read from the fitted curve at half-maximal effect; nearly all actives have a fitted effect of over 40% in size
Target sequence (Q9NUW8 whole entry, looked up): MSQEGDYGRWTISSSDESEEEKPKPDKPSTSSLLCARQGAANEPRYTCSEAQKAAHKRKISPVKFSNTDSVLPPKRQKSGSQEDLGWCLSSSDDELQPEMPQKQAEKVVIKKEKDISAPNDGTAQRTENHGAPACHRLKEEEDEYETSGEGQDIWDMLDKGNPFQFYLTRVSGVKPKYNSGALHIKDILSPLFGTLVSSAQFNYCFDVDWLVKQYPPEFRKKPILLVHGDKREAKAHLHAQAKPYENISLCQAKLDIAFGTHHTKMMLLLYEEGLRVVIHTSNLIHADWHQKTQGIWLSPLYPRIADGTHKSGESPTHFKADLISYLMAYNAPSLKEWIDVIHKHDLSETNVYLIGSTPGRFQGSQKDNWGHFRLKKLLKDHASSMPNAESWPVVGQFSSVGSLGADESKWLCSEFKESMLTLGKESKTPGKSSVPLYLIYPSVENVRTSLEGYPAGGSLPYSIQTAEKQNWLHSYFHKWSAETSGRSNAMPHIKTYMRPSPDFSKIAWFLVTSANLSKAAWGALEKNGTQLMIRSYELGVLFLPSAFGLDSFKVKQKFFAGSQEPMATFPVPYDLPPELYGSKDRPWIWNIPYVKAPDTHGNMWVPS
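Steps: enzyme plus compound, 15 min RT; add biotin/phosphotyrosine-FITC oligonucleotide (15 nM final), react 5 min; add donor/acceptor beads (10 ug/ml final), 10 min; read AlphaScreen. Tdp1 at 1 nM final.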
TDP1 cell noCPT = qHTS for Inhibitors of human tyrosyl-DNA phosphodiesterase 1 (TDP1): qHTS in cells in absence of CPT; 15% of 420,000 active; Potency, µM (titrated, usually from 46.2 µM), without a hit: at the highest dose activity change, negative = growth inhibition, usual class: inhibitors; DT40 Tdp1-/- hTDP1 cells, no CPT, ATP luminescence, 48 h; also: potency is read from the fitted curve at half-maximal effect; nearly all actives have a fitted effect of over 55% in size
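No-CPT arm: Tdp1-/-;hTDP1 DT40 cells (400/well) plus compounds, incubated ≥48 hr at 37 °C. Readout CellTiter-Glo luminescence.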
CtBP-E1A inh = CtBP/E1A binding inhibition; AlphaScreen GST-E1A/His-CtBP binding, 1536-well; hits give low values; activity change, % (test concentration not listed); 0.49% of 340,000 active; in the data active = activity change below about -65%; inconclusive = mostly about -30% to -63%
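GST-E1A and His-tagged CtBP (125 nM each as 5X stock) were preincubated with pin-transferred compound for 2 h at 37 °C in the dark, then glutathione donor and nickel acceptor beads were added for 1 h before AlphaScreen reading.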
DT40 TDP1 CPT = growth inhibition of DT40 Tdp1-/-;hTDP1 cells with camptothecin (screen for TDP1 inhibitors). chicken DT40 Tdp1-/-;hTDP1 cells + 20 nM CPT, ATP luminescence, 48 h. Potency, µM (doses to about 46.2 µM), for inactives: top-dose activity change, negative = growth inhibition, hits mostly inhibitors. 12% of 420,000 active; also: potency is read from the fitted curve at half-maximal effect; nearly all actives have a fitted effect of over 55% in size
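Chicken DT40 Tdp1-/- cells complemented with human TDP1, 400 cells/well, exposed to compounds plus 20 nM camptothecin for at least 48 h at 37 C; viability read as ATP content by CellTiter-Glo luminescence.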
The depositor's hits bear a star; ? = inconclusive; / = no result given; [ ] = dose if it differs, or a comment. A selection: hits, their analogues and other compounds. The true share with any hit is near 18%. Unless noted, calls follow the shape of the dose curve; as a rule, active = well fitted curve in the direction sought with a large enough effect; inconclusive = small, poorly fitted or top-dose-only effect, or another doubt; inactive = no such curve, though single readings can be large; an effect the other way counts as inactive or inconclusive. % is scaled to controls: 0 for no effect and ±100 for the full control effect.

SMILES	IL-1B inflam inh	Six1-Eya2 blk	TDP1 block	TDP1 cell noCPT	CtBP-E1A inh	DT40 TDP1 CPT
COc1ccc(Br)cc1C(=O)NC(=S)Nc1ccc(Cl)c(C(=O)O)c1	24	-22	-8%	-24%	-18	-18%
Cn1c(SCC(=O)N2CCOCC2)nc2cccnc21	0	5	1%	-4%	6	-2%
CSc1nc(C=Nc2ccccc2Cl)c(O)n1Cc1cccc(Cl)c1	13	-21	7%	-1%	-3	2%
CC(=O)Nc1nc(C)c(S(N)(=O)=O)s1	11	2	0%	10%	17	6%
Cc1cc(N/N=C/c2cccc(Cl)c2)nc(-n2nc(C)cc2C)n1	8	4	/	0.82µM*	-1	0.58µM*
C=CC(=O)Nc1sc2c(c1C(N)=O)CCCC2	-109*	13	-3%	?	4	15µM*
CCC(OC(=O)c1cccs1)C(=O)NC1CCCCC1 (configuration not stated)	15	7	0%	-2%	1	-2%
CCCCCCCNC(=O)C1(CC2CC(c3ccccc3)=NO2)CCN(C(=O)OC(C)(C)C)CC1 (configuration not stated)	-4	1	-3%	18µM*	/	?
Cc1ccc2[nH]c(=O)c(CN(CCO)C(=O)N(C)C)cc2c1	0	4	/	-7%	1	-9%
CCOc1ccc(-c2[nH]ncc2Oc2ccccc2OC)c(O)c1	-20	0	10%	?	-4	-24%
CC(=O)c1cccc(NS(=O)(=O)c2cc3c(cc2C)N(C(C)=O)CCO3)c1	9	5	1%	?	7	?
CCOC(=O)C1CCCN(C(=O)CCCn2nc(C)n3c(cc4sccc43)c2=O)C1 (configuration not stated)	1	-3	1%	8%	5	-6%
Cc1cc(N/N=C/c2ccc(O)cc2O)nc(-c2ccccc2O)n1	-77*	?	1%	?	?	?
N=C1S/C(=C\c2ccc(-c3ccccc3C(=O)O)o2)C(=O)N1c1ccc2c(c1)OCO2	-3	-29	-8%	1%	-9	-1%
C#CCOCCOCCOCCNc1nc(N2CCN(C(=O)CCCCCCCCCCNC(=O)[C@@H](CCC(=O)O)n3cc(CCCCCN)nn3)CC2)nc(N2CCN(C(=O)CCCCCCCCCCNC(=O)[C@H](CO)n3cc(CCCSC)nn3)CC2)n1	-56*	-13	6%	-29%	?	13µM*
Cc1c(NC(=O)C(c2ccccc2)c2ccccc2)cccc1C(=O)O	-4	4	1%	21%	2	-2%
Cc1ccc(N2CCN(C(=O)C(=O)c3ccc(F)c(F)c3)CC2)cc1	-12	-5	/	-25%	-1	-22%
O=C1C=C(c2ccc(-c3ccccc3)c(F)c2)C[C@@H](c2ccc(Cl)cc2)C1	18	11	3%	?	-15	21µM*
Cn1cc(/C=N/n2cnc3scc(-c4ccc(Cl)cc4)c3c2=O)c2ccccc21	142	-2	3%	0.82µM*	-1	0.58µM*
CCOc1ccccc1NC(=O)c1cccc2ccccc12	-14	0	/	?	1	?
Cc1oc(-c2cccc(NC(=O)C3CCCN(C)C3)c2)nc1CNC(=O)c1coc2c1C(=O)CCC2 (configuration not stated)	/	/	/	16µM*	/	4%[9.04 µM]
COc1ccc(/C=C/C(=O)NCc2cccnc2)cc1	21	0	5%	-12%	7	-1%
COc1ccc(N2CCN(C(=O)c3ccc(Cn4c(=S)[nH]c5ccc(N6CCOCC6)cc5c4=O)cc3)CC2)cc1	18	?	3%	18µM*	-24	23µM*
O=C(C[n+]1cccc2ccccc21)c1ccc(NC(=O)c2ccccc2)cc1	0	-6	0%	6.5µM*	-10	8.2µM*
COc1ccc(C2CC(=O)c3c([nH]c(C(=O)OC4CCC(C)CC4)c3C)C2)cc1OC (configuration not stated)	/	/	0%[12.3 µM]	-14%	/	?
